# Over roughly 59,000 sequences, the read-out has its median near -0.00055; the lowest 2% begin near -2. The entries come from a sample that favours the lowest values as a whole.
# Test: Identification of proteins required for the processing of the EWS-FLI1 nascent transcript;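 further: robust z of luciferase light less the median z of siRNAs with the same seed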
# Details: TC32 Ewing sarcoma NR0B1-luc vs CMV-luc (EWS-FLI1 target promoter against control promoter), 48 h; screened at 20 nM (by protocol)
# How it was run: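 Readout: OneGlo luminescence, 48 h post-transfection, TC32-NR0B1-luc vs TC32-CMV-luc in parallel. siRNA 20 nM final, RNAiMax lipid, 600 cells/well; z-score-MAD transformed, then seed-adjusted.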
row,Sequence,seed-corrected z-score
1,UUGACAUUUACUUCAGUUU against TRABD,0.607
2,AAAAGGAUUGCUGAAAUGG against LOC650293,0.542
3,AAACCAAACAAGGAUACCU against C20orf173,2.47
4,UUACUGGGAAUAGCACUGC against ITGA5,0.318
5,AACUCAUUCCCUUCUUUCC against ZMAT3,-0.582
6,UUACUUGUACCCGCUGUUC against RLTPR,-0.488
7,AUAGGAGUAAGAAUUUUUG against NUDT10,-0.635
8,UUCGAGUGAAGACAGAAUC against ZNF318,-2.15
9,AAAGUUCUCAGGGUAGUGG against TOP3B,-0.163
10,UUAGGGAAAGGUCCUCCUU against ELK1P1,0.104
11,AUGCGAACCUCAUAGGUGG against SNX12,-0.364
12,UAAUCUUUUCAUGCAACUC against SNCA-AS1,-2.06
13,AAAGAGAUAAUGUUCCUCC against FAM180B,0.869
14,AUGAUGCUAGGGUCGGUGC against E2F2,-0.689
15,UUUGAGUCUAGUGGGAUAG against SLC22A10,0.479
16,UAAGGUUGGUGACUGGAGA against MUC6,-0.303
17,UUUGUGCAUGCUGUCGUUC against TNIP2,-0.335
18,UUUGCUAUCUUGCUGAUGC against LINC00615,0.184
19,UCGGGUGUUUUGGUCUUGC against LMOD1,-2.52
20,AACUGAAAUAGAAGUAUCC against TMED6,-0.476
21,UAGGUUGUGAAUGUGGUCG against FBXL8,-3.1
22,UGACUUGACUCCGAUCUGC against AP2A1,-0.384
23,UACGUUAAAAGGCAGGACA against CDKN2A,-0.998

row,Sequence,seed-corrected z-score
1,ACCGUUACAUAUUCUAUCC against SUPT6H,-4.84
2,UGUUCUUGAACUGUAGUAC against RNF40,0.119
3,UUUGAUAUUCAUAACGAUC against N4BP2L2,0.28
4,AUUGGAGAGAGGUUCAUUC against YWHAH,-0.058
5,UAAGUAUAACCAUCUGUUC against OR6C2,0.149
6,AAUCUGAGAACAGACCGUG against MXD4,1.77
7,UGGUUAUUAACCACGAAAC against DACH2,-2.55
8,UAGGUGAAGAUCUUGUUUC against COMMD10,-0.785
9,UUCAGCAUAAAGACUGAUC against VPS41,-0.683
10,UUGUCUUCCUCCAUUGUCG against TSGA10IP,-0.628
11,UUUGGUUGAAGGGACCCUC against OR1J2,0.501
12,UAUAUAUCGUGCUUGAUAC against RIPK2,0.0696
13,UGAGUUCUGAUCGCAGUUC against MCC,-0.00975
14,AUUCAUUCUUAUUAAGUGC against GPX5,-0.0754
15,UCUGUUAAUGCUAUUCUCC against C2orf61,0.146
16,UAGGUCUUAGGAGUCAUCU against RPL9P25,-2.06
17,UUUAGUUCACCCUGAAUCG against NUP54,-0.0579
18,UUGAGUCUUAGCAAUGUGA against KIAA0895L,-0.000345
19,UCUGGUACUGUGAAGGGUC against TSPYL5,0.606
20,AUUCGAAGUAGUUGUAGCC against FRY,0.623
21,UGUUCUCCUGCAGUUAUCC against WFDC3,-0.0122
22,UUAUUGAUGCGUUGAUUUG against CCDC88C,0.00274
23,UUGUUCCUCAGGUCAAGUG against GAB2,1.13

row,Sequence,seed-corrected z-score
1,UUCGUGAACAGACAGAACU against OAS2,-0.385
2,UAGUCGUCAAGCACUUGGU against SFTPB,-0.3
3,UUAUCAAUUAGAGGAUAAC against B3GALNT1,0.214
4,UGUAAUACCUGAAUCGGUG against PRKRA,-0.234
5,UCCAAGAUGAUUCCUCUCC against ZNF557,-0.0489
6,UGACGUACCUAUCCACUGC against MC5R,-0.731
7,UAUAGGCCUUCUACAUUGC against ROM1,1.12
8,UACAUAGCUGCAUAGACAC against PLPPR5,-2.18
9,UGAUCUUGAACUGCACCAC against SUMO3,-0.708
10,UGUUUCUACCCUUUGCUCC against FAM174B,-0.127
11,AUUGGAGGCACUGCACUCG against NTM,0.224
12,UGUAUAGAAAAAUUCACGC against CRY1,0.235
13,UUUUCUCUCGUAUUAAUUG against GSDMB,0.329
14,UUUUGUUGUGAGCUGAUGC against SF3B4,-3
15,UGAGGACAUCGAAGAGGCC against HTR6,1.21
16,UGAACCUCUAGACUCAUAG against ZDBF2,-0.0347
17,UUGAUUCUCGGGUCUUUGG against FAM71F2,-12.6
18,UUCACAACAGGGUGGAGCC against FAM110A,-0.481
19,UUCGUGGUCUUGCAGAAGC against LY6D,-0.178
20,AUCGCUAAGACGGUGAUCC against EIF4ENIF1,-0.0436
21,UCGGCGAUGUAGGAGAUGG against APBA2,0.0663
22,UUUCGAAUUAACGCAACUG against HECTD1,0.00197
23,UGCCUUUGGAGGAUCUGCG against HLA-F,-0.923

row,Sequence,seed-corrected z-score
1,AUGAGUUUAAAGUACAAAG against TBC1D3G,-0.961
2,UUAAGAGUGACUCAAUUUG against MGAT2,-0.219
3,UUUUAGUCUACGAAGAUCC against ANKIB1,-0.435
4,UCCAGUAGCACCAUAGUUC against ZNF449,-0.629
5,AUAGGUUUCAGAGAGGUGU against CA1,0.901
6,UUCUGGAUAAACAUAUUCC against MCU,-0.133
7,UAGUCAACAAUGUCACAUC against ELOVL7,-0.576
8,AAUGGACCUAGAUUUCAGG against C16orf59,1.27
9,UGUAUUUCCACGCGUGAGG against ZDHHC11,-0.523
10,UUCUGCAUCAUAAUUGUCG against ADPRHL1,-0.679
11,UUCCGUAAUGUUGCGCAUG against CORO6,0.106
12,UCACGUGUAAAGGAUCACG against RTN4IP1,0.0887
13,UUGACGGUAAUAUCUGUCC against SMU1,-3.14
14,AGAGUGACCAGUCCGGUAG against CIDEA,0.43
15,UAUUGGAUCCGGUGCAACC against SYPL2,-0.246
16,AAAGAGGAAACGGUAGGCC against JAGN1,-2.67
17,UUCUUAGCCGCGAUGGUCU against DES,0.351
18,UAUAGGUGUAGAUUACAGG against OR13G1,-0.49
19,AUCUUCAAUACUUGAAUCU against LINC00467,-0.368
20,UUUGGGAUUUCCAUUGUCU against LRP2BP,0.259
21,AUGGUUGCGGUAGAAGACG against PHYHIP,0.484
22,UCGUUGUUCAAACCAUUCC against ZEB2,-2.94
23,UUGGGUAAAAUGUCCACUC against SPATS1,-2.28

row,Sequence,seed-corrected z-score
1,UAGCAGAUGAGAGACUAUG against MRPS24,-0.269
2,AUACCUUUCAGGAUGAGGG against TMEM178A,-0.305
3,ACUGUAUAGAUUGUGAACC against KDM3B,1.03
4,UUCUUUACAACUAUCCGAG against FBXO5,2.48
5,UGGUAGUACACCUUGCAGC against C1orf111,-2.08
6,UUCCGGAUCAGAUCAUGGG against FAM118A,-0.123
7,UGUCAUAACAGCUCCGCGA against ELK1P1,-0.141
8,AAGGUGCACAAGUAAAGCC against LOC730100,-2.05
9,AAAGUUACGCACCCAAUUG against GBA,0.249
10,UUAUUUCUCAGCUCGUUGG against STX6,-2.43
11,UAAUCUAUCCAGGAAUUCC against TTC5,0.1
12,UAAGCAUCCAGUAGGCAGG against XBP1,-3.08
13,AUCUGAUCCAUAUUCUCCC against DIEXF,0.628
14,UAUGGGAGUGUCAAUAAUC against PDHB,-0.681
15,AAAAGAACCUCCAACAAUC against COX16,-2
16,UGAUAUAUAACUUAGAUGG against VWA9,-12.6
17,UCUGGUGGGACUGGUGUUG against ZNF574,-3.85
18,UCGCUUCCCAGAAUUGCUG against GPR65,1.15
19,UACAGAAUGGUUGUCUUGC against ARF4,0.573
20,UCAGGUUCAGCAGGAAGUG against ADAMTS10,-0.537
21,UACCGUGACAAAAUAAGUG against LOC728175,0.818
22,UUCUGCUUCUGUAUUAUCC against SAP30BP,-2.11
23,UGUCAUAUACGCUCCAUAC against EYA4,-0.104

row,Sequence,seed-corrected z-score
1,UGAUGAAGUAGAGACGUGC against EXTL2,0.177
2,AUAGUGACCACCCUCAAUC against SPTA1,0.293
3,UCAGGAUCUGUGGAUACUG against COPB2,-2.55
4,ACAGUUGCCCUUGUCCUGG against LOC440292,-3.34
5,UUGUAUUCAUCCUUGAAGC against CCDC89,-2.42
6,AGAGAUACAAGGUUUGAUC against ARG2,-0.0393
7,AUCUCUGUAAGAUUGAUUC against ELMOD2,0.0598
8,UCGGAAUAAAUUGAGCUGC against API5,-16.5
9,UGUACUGUCAGACUAAUGC against MRGPRX3,-0.749
10,UACGUGCCGAGUCAUCAGU against DOK4,-2.12
11,UAUGAAGAGGAGACCAACC against PSMD10,-0.0551
12,UAUAGGAGCUCUAGGAUCU against CSTF2T,-0.439
13,AAUGUCACAAAAGUUCCGU against PGLYRP3,-0.707
14,UAUGGAAAAAUUAAUCUGU against RAC1,-0.118
15,UUUCAAUCUUGUCUGAGGC against COX11,-0.764
16,UUUUCGCUACUUGAGUUGC against SLC35F5,-1.12
17,UCACUUCCUAUUCCCAUGG against PALM3,-1.4
18,UCAGCAAAAACAUCUCACU against OR4Q3,0.873

# Reference: PubChem BioAssay AID1159506 (National Center for Advancing Translational Sciences (NCATS), 2015)
